Structures are written as SMILES. Compounds without any hit were thinned out: in the full panel of roughly 83,000, 20% have a hit.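 Percent growth is the endpoint: 0 to 100 indicates growth inhibition (40 means 60% inhibition), 0 means no net growth, and negative values indicate cell death.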 Unmarked numbers belong to inactive results. Calls of active or inactive are those of the source. Rule for the calls: active = growth percent below 10; inactive = the rest.

For nine molecules, growth results are on record in PubChem BioAssay (NCI).

Assay in all cases: NCI-60 one-dose screen, 48 h (100 = growth as untreated, 0 = no growth, -100 = all killed)
Common to all, as to conditions: 10 µM unless noted

The subject of assay [1] is SR leukemia.
For assay [2], the system named is RPMI-8226 leukemia.
For assay [3], the system named is OVCAR-8 ovarian.
Assay [4] deals with OVCAR-5 ovarian.
The subject of assay [5] is OVCAR-4 ovarian.
Assay [6] has as its system IGROV1 ovarian.
Assay [7] deals with OVCAR-3 ovarian.
In assay [8] the test system is HS 578T breast.
In assay [9] the test system is NCI/ADR-RES ovarian.
Assay [10] deals with T-47D breast.
Assay [11] has as its system BT-549 breast.
The test system of assay [12] is MDA-MB-435 melanoma.
In assay [13] the test system is SW-620 colon.
The test system of assay [14] is MCF7 breast.
Assay [15] has as its system HCT-116 colon.
For assay [16], the system named is HCC-2998 colon.
The test system of assay [17] is KM12 colon.
The test system of assay [18] is SK-OV-3 ovarian.

In the case of `COc1ccccc1/C=C/C(=O)c1nnn(-c2ccc(C(=O)O)cc2)c1C`, the growth is 67% in assay [1]; 90.4% in [2]; 91.6% in [3]; 113% in [4]; 101% in assay [5]; 90.4% in assay [6]. Moreover, the growth was 89.2% in assay [7]; 106% in [8]; 93.5% in assay [9]; 87.9% in assay [10]; 96.4% in [11]; 87.8% in assay [12]. In addition, the growth in assay [13] is 102%; in assay [14], 54.2%; in [15] it was 68%; in assay [16], 102%; in [17], 93.8%.
`CN1CCN(c2ccc(NC(=O)Nc3ccc4c(ccn4-c4cccc(C(N)=O)n4)c3)cc2C(F)(F)F)CC1`: the growth in [1] was 14.6%; in assay [2], -17.5% (active); in assay [3] it was 77.6%; in [4] it was 85.3%; in assay [5] it was 84.9%; in [6], 80.1%. In addition, the growth in assay [7] is 102%; in [8], 22.1%; in assay [9] it was 94.5%; in assay [10], 80.6%; in assay [11], 89.9%; in assay [12], -45.2% (active). Further, the growth in assay [13] was -10.5% (active); in [14], 10.7%; in assay [15], 12.3%; in assay [16], 63.4%; in assay [17], 22%.
In the case of `CCCCCCNC(=O)Oc1ccc(/C(=C(\C)c2ccc(Cl)cc2)c2ccc(OCCN(C)C)cc2)cc1`, the growth in assay [1] was 2% (active); in assay [2], -11.6% (active); in assay [3], 84.8%; in assay [4], 78.1%; in [18], 94.4%; in assay [6], 44.7%. Also, the growth in assay [7] was 66.4%; in assay [8], 80.6%; in assay [9], 62.9%; in [10], 54.8%; in assay [11], 77.4%; in [12] it was 85.3%. Moreover, the growth in [13] is 21.3%; in [14] it was 10.8%; in [15], 18.7%; in assay [16], 71.4%; in assay [17] it was 83.1%.
As for `N#Cc1c(NC(=O)c2ccccc2C(F)(F)F)sc2c1CCC(=O)C2`, the growth in [1] is 20.8%; in assay [2], -2.1% (active); in assay [3] it was 16.3%; in assay [4] it was 8.8% (active); in [5], 2.89% (active); in assay [6] it was 15.2%. Moreover, the growth in assay [7] was 4.15% (active); in assay [8], 30.4%; in assay [9], 4.69% (active); in assay [10], 1.79% (active); in assay [11] it was 11.7%; in assay [12], 0.916% (active). Also, the growth is 3.92% (active) in assay [13]; 3.89% (active) in assay [14]; 8.03% (active) in [15]; 27.6% in assay [16]; 5.98% (active) in [17].
Take `O=C1[C@@H]2Cc3c([nH]c4ccccc34)[C@H](c3c(Cl)cccc3Cl)N2C(=O)CN1C1CCN(Cc2ccccc2)CC1`: the growth is 1.57% (active) in [1]; 7.38% (active) in [2]; 47.7% in [3]; 63% in assay [4]; -0.678% (active) in assay [5]; 81.4% in assay [7]. Moreover, the growth is 28.5% in assay [8]; 18.5% in [9]; 76.8% in assay [10]; 29.4% in [11]; -61.8% (active) in assay [12]; 10.6% in assay [13]. Also, the growth was 1.17% (active) in assay [14], -32.8% (active) in assay [15], 10.6% in [16] and 30.2% in [17].
Turning to `O=c1c2ccccc2nc(COc2ccccc2)n1/N=C/C=C/c1ccccc1`, the growth was 85.7% in assay [1]; 87.5% in assay [2]; 100% in [3]; 98.8% in [4]; 90% in [5]; 90.2% in [6]. The growth in [7] is 103%; in [8], 94.4%; in assay [9] it was 91.8%; in [10], 94.6%; in assay [11], 135%; in [12], 99.8%. In addition, the growth in [13] was 91.5%; in assay [14], 83.8%; in [15], 96.5%; in assay [16], 101%; in assay [17], 111%.
As for `O=C(NNc1nc2cc(F)c(F)cc2n2cccc12)c1cccnn1`, the growth in assay [1] was 11.8%; in [2], 9.62% (active); in assay [3], 19.8%; in assay [4] it was 42.5%; in assay [5], 4.78% (active); in assay [6], 14.4%. The growth in assay [7] was 7.39% (active); in assay [8], 29.3%; in assay [9], -0.232% (active); in [10], 13.7%; in assay [11], 32.3%; in assay [12], 27.8%. In addition, the growth in assay [13] is 22%; in [14] it was 7.41% (active); in assay [15], 8.91% (active); in assay [16], 49.2%; in assay [17], 24.3%.
On to `CN1C(=O)/C(=C/C=C/c2ccco2)SC1=S`, for which the growth in assay [1] was 79.6%; in [2] it was 64.4%; in assay [3] it was 71.1%; in assay [4] it was 87.5%; in assay [5], 96.1%; in assay [6] it was 54.3%. Moreover, the growth in assay [8] was 98.1%; in assay [9], 75.6%; in [10], 63%; in [11], 55.1%; in assay [12], 95.8%; in assay [13], 104%. Moreover, the growth in assay [14] was 24.2%; in assay [15], 54.4%; in [16] it was 99.2%; in assay [17] it was 91.3%.
On to `CN1CCN(c2ccc(C(=O)Nc3cccc(-c4cn(-c5ccc(S(N)(=O)=O)cc5)nn4)c3)cc2C(F)(F)F)CC1`, for which the growth is -1.19% (active) in assay [1]; 10.7% in assay [2]; 86.7% in assay [3]; 84.3% in [4]; 84.8% in assay [5]; 86.9% in assay [6]. Further, the growth in [8] was 71%; in assay [9], 101%; in [10] it was 74.8%; in assay [11] it was 73.5%; in assay [12], 77.7%; in assay [13], 50.4%. Also, the growth was 70.8% in assay [14], 71.4% in [15], 88.3% in [16] and 59.1% in [17].
